# Test results reported in publication PMC7862700, “An all-to-all approach to the identification of sequence-specific readers for epigenetic DNA modifications on cytosine”.
# Columns and labels:
# Assay in all cases: DAPPL (digital affinity profiling via proximity ligation, sequencing); 10 mM Tris-HCl pH 7.5, 50 mM NaCl, 1 mM DTT, 4% glycerol, room temperature, 30 min; GST-TFs on glutathione beads, 16-mer random dsDNA library, 0.1% formaldehyde crosslink after washing; high values mean tight binding
# [1] = molecular target: T1, FEV (Homo sapiens, UniProt Q99581 1-238); details: protein: recombinant; tags: N-terminal GST; dsDNA, one strand shown
# T1 sequence: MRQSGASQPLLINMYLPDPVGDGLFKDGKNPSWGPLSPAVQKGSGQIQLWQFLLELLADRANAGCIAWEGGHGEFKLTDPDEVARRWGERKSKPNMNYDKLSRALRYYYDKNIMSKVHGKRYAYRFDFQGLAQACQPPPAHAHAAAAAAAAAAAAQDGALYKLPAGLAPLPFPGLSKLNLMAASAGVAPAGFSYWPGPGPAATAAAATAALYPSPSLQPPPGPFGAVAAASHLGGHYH
# In short: (§1)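 The binding signal reported is, for every hexamer, its read frequency for a factor over its read frequency for the tag-only sample. Reads came from pools of yeast-expressed, GST-fused human transcription factors on glutathione beads, barcoded with DNA and mixed with that sample, which were incubated with 200 nmole of a random double-stranded 16-mer DNA library in Tris/NaCl/DTT/glycerol buffer at room temperature for 30 min. After washing, the pools were crosslinked with 0.1% formaldehyde, proximity-ligated with BsaI/T4 ligase for 1 h at 37 °C, PCR-amplified and sequenced on an Illumina NextSeq500.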
# [2] = molecular target: ETV5 (Homo sapiens, UniProt P41161 1-510); details: protein: recombinant; tags: N-terminal GST; dsDNA, one strand shown
# In short: as §1
# [3] = molecular target: HSF1 (Homo sapiens, UniProt Q00613 1-529); details: protein: recombinant; tags: N-terminal GST; chain copies: 3; dsDNA, one strand shown
# In short: as §1
# [4] = molecular target: T2, SPIC (Homo sapiens, UniProt Q8N5J4 1-248); details: protein: recombinant; tags: N-terminal GST; dsDNA, one strand shown
# T2 sequence: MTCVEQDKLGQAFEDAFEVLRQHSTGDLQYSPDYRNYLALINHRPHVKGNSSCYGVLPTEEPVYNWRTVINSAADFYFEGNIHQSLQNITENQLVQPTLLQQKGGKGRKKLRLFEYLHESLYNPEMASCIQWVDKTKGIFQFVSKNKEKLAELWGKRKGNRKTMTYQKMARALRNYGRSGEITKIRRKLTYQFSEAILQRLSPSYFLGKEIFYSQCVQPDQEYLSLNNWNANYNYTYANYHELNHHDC
# In short: as §1
# [5] = molecular target: ELF4 (Homo sapiens, UniProt Q99607 1-663); details: protein: recombinant; tags: N-terminal GST; dsDNA, one strand shown
# In short: as §1
# [6] = molecular target: T3, ELK4 (Homo sapiens, UniProt P28324-2 1-405); details: protein: recombinant; tags: N-terminal GST; dsDNA, one strand shown
# T3 sequence: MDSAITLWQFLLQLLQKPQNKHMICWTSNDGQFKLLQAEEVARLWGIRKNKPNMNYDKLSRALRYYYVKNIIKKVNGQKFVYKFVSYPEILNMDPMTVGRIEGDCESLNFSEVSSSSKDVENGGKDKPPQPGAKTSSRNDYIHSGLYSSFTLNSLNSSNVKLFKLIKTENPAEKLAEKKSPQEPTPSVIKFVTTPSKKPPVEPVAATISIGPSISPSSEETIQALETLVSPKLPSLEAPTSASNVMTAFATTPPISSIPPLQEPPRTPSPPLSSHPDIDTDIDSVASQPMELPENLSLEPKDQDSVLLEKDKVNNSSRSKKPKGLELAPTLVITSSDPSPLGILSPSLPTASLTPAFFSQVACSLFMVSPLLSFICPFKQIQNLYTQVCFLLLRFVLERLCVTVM
# In short: as §1
# [7] = molecular target: T4, ETV2 (Homo sapiens, UniProt O00321 1-342); details: protein: recombinant; tags: N-terminal GST; dsDNA, one strand shown
# T4 sequence: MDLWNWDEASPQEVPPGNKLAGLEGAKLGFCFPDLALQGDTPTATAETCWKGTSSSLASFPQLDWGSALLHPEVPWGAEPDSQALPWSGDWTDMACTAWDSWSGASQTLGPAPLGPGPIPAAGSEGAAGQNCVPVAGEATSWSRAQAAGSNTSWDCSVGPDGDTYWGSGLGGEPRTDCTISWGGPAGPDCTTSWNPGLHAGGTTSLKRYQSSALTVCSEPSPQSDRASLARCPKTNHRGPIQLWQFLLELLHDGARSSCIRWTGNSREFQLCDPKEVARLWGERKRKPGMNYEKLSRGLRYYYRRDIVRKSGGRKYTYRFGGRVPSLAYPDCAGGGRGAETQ
# In short: as §1
# [8] = molecular target: T5, ELF3 (Homo sapiens, UniProt P78545 1-371); details: protein: recombinant; tags: N-terminal GST; dsDNA, one strand shown
# T5 sequence: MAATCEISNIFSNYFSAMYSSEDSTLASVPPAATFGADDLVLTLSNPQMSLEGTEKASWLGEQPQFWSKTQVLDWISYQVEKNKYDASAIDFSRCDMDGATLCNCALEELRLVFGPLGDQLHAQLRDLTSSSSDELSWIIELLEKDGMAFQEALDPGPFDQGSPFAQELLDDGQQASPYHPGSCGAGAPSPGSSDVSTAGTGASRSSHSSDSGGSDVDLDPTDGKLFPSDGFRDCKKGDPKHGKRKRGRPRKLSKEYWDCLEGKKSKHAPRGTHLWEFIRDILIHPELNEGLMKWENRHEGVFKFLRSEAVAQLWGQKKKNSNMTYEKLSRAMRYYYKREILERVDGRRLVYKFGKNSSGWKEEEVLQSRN
# In short: as §1
# [9] = molecular target: ETV1 (Homo sapiens, UniProt P50549 1-477); details: protein: recombinant; tags: N-terminal GST; dsDNA, one strand shown
# In short: as §1
# [10] = molecular target: T6, ERF (Homo sapiens, UniProt P50548 1-548); details: protein: recombinant; tags: N-terminal GST; dsDNA, one strand shown
# T6 sequence: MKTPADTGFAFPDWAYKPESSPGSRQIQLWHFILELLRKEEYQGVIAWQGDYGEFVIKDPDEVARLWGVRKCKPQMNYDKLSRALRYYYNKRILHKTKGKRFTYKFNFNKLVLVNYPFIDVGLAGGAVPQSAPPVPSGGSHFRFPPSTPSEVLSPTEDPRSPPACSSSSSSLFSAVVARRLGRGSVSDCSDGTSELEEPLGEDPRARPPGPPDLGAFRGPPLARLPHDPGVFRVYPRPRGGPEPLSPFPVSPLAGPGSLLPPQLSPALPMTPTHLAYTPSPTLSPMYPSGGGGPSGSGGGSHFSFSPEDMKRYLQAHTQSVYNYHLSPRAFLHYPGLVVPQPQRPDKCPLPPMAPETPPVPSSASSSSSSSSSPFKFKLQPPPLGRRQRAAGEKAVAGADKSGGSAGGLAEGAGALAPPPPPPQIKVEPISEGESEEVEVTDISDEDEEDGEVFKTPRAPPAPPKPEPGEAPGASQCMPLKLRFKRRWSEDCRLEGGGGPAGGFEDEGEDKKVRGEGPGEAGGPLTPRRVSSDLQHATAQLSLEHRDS
# In short: as §1
# [11] = molecular target: T7, ETV3L (Homo sapiens, UniProt Q6ZN32 1-361); details: protein: recombinant; tags: N-terminal GST; dsDNA, one strand shown
# T7 sequence: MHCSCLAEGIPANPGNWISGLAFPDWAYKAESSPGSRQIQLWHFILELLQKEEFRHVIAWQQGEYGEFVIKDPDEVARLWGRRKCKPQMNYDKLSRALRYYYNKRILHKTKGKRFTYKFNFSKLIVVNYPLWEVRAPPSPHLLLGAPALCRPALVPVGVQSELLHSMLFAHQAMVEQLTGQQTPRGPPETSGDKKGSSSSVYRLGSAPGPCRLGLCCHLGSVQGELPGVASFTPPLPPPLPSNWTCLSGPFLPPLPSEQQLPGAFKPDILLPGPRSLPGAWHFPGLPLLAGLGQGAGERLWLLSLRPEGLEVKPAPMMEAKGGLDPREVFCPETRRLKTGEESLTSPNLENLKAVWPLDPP
# In short: as §1
# [12] = molecular target: T8, ETS2 (Homo sapiens, UniProt P15036 1-469); details: protein: recombinant; tags: N-terminal GST; dsDNA, one strand shown
# T8 sequence: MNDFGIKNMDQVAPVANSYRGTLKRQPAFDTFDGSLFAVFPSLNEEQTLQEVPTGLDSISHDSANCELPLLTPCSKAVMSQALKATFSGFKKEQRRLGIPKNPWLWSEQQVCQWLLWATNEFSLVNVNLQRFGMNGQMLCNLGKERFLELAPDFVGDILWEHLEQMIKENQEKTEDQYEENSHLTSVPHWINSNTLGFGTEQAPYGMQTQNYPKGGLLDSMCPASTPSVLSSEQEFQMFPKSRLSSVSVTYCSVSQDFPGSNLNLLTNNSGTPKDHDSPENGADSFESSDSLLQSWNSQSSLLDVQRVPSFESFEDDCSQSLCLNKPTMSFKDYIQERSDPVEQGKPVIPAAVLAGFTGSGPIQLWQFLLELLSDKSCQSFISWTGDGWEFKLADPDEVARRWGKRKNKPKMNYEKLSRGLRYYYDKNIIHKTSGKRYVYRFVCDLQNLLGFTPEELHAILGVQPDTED
# In short: as §1
# [13] = molecular target: T9, SPDEF (Homo sapiens, UniProt O95238 1-335); details: protein: recombinant; tags: N-terminal GST; dsDNA, one strand shown
# T9 sequence: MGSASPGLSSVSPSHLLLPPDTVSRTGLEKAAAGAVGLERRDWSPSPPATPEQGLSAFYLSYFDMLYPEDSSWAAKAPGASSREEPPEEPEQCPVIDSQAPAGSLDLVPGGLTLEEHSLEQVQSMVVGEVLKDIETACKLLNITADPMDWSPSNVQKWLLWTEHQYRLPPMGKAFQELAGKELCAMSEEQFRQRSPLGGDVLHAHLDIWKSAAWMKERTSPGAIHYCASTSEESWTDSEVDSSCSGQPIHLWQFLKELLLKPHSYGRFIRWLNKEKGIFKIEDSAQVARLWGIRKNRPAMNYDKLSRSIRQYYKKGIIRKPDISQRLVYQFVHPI
# In short: as §1
# [14] = molecular target: T10, ETV7 (Homo sapiens, UniProt Q9Y603 1-341); details: protein: recombinant; tags: N-terminal GST; dsDNA, one strand shown
# T10 sequence: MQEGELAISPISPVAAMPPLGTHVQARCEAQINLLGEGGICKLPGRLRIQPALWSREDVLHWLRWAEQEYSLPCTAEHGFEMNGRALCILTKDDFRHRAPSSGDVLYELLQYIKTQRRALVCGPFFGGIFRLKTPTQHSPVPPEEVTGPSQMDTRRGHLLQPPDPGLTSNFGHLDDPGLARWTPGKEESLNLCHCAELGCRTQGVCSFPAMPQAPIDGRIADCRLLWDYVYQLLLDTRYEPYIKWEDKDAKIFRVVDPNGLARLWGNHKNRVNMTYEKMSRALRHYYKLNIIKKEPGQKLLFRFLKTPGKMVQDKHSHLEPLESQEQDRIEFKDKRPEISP
# In short: as §1
# [15] = molecular target: T11, ELF5 (Homo sapiens, UniProt Q9UKW6-2 1-255); details: protein: recombinant; tags: N-terminal GST; dsDNA, one strand shown
# T11 sequence: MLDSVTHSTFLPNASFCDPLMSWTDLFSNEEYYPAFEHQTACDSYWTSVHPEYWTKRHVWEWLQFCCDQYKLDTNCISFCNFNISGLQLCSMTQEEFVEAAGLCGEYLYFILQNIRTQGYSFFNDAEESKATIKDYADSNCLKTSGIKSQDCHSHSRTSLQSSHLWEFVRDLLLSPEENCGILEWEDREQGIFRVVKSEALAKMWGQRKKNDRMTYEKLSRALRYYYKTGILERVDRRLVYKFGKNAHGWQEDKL
# In short: as §1
# [16] = molecular target: T12, ETV3 (Homo sapiens, UniProt P41162-2 1-143); details: protein: recombinant; tags: N-terminal GST; dsDNA, one strand shown
# T12 sequence: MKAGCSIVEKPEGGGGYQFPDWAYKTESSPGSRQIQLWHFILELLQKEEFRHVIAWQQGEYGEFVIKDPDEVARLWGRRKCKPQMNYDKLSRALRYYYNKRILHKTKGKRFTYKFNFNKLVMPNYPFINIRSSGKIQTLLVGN
# In short: as §1
# [17] = molecular target: ETV6 (Homo sapiens, UniProt P41212 1-452); details: protein: recombinant; tags: N-terminal GST; dsDNA, one strand shown
# In short: as §1
# ETV5, sequence (P41161 whole entry): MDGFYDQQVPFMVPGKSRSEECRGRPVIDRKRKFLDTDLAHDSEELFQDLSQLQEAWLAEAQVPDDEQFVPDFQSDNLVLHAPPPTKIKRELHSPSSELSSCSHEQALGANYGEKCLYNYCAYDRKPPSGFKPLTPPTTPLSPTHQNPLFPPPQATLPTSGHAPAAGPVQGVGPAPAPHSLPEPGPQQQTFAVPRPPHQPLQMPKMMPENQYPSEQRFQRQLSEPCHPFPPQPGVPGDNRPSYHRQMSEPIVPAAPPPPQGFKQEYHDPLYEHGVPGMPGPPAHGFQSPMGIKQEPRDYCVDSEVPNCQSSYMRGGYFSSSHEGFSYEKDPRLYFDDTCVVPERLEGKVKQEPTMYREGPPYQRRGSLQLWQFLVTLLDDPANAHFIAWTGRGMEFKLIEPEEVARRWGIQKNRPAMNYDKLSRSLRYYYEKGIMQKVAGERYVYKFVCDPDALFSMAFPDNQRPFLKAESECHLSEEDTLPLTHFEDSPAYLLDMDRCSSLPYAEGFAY
# ETV6, sequence (P41212 whole entry): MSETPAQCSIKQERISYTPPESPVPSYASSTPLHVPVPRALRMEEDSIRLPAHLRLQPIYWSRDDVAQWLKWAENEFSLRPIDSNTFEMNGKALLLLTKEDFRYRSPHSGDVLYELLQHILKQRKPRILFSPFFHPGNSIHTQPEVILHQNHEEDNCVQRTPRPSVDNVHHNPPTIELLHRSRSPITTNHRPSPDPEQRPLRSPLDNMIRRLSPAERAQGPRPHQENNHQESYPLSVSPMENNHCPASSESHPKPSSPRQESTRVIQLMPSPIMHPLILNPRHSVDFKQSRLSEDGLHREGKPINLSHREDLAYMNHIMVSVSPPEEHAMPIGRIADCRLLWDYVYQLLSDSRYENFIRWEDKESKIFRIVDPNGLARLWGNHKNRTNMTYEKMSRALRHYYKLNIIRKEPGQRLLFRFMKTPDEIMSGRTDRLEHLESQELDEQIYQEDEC
# HSF1, sequence (Q00613 whole entry): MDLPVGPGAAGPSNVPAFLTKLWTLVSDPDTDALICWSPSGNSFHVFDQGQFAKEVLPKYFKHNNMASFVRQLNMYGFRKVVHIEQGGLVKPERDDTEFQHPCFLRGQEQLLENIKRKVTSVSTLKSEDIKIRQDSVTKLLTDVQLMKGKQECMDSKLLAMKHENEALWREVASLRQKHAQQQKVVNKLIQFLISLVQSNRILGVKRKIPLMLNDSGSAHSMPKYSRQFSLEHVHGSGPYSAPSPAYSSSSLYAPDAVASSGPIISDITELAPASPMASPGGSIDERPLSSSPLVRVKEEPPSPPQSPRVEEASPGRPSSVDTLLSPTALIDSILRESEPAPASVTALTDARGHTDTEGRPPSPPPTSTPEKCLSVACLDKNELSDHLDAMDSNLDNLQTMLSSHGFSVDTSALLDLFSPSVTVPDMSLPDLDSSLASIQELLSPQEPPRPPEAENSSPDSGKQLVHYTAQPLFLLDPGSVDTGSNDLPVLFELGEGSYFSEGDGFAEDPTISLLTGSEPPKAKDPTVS
# ELF4, sequence (Q99607 whole entry): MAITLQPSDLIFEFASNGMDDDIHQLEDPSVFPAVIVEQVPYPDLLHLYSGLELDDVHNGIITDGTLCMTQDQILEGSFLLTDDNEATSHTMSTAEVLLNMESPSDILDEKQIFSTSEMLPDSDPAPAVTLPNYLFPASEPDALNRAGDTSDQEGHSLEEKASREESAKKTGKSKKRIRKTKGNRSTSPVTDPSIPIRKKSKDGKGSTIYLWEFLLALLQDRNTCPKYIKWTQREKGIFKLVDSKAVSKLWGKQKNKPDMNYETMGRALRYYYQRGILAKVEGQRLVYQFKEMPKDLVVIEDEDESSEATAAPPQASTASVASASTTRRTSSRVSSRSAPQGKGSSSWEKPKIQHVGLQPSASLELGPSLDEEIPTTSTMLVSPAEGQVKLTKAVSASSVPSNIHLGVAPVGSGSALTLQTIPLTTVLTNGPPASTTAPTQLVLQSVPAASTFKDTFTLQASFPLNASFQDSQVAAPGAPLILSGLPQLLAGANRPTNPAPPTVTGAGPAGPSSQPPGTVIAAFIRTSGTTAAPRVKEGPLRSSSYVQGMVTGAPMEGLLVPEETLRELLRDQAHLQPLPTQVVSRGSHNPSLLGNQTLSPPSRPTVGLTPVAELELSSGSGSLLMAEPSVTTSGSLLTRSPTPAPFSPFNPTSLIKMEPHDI
# ETV1, sequence (P50549 whole entry): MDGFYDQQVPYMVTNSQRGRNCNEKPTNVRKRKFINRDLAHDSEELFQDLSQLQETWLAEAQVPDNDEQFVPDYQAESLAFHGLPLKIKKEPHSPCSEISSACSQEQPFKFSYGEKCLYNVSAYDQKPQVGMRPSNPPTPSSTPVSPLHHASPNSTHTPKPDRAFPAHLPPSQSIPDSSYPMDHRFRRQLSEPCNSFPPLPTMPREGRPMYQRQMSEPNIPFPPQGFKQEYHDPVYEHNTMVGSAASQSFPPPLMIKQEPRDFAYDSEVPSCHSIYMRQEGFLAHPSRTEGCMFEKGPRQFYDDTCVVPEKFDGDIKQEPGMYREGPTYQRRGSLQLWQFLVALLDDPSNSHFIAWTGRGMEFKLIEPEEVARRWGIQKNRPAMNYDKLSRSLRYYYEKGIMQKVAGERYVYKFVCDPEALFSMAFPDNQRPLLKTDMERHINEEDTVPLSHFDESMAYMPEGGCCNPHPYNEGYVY
Sequence,binding signal [1],binding signal [2],binding signal [3],binding signal [4],binding signal [5],binding signal [6],binding signal [7],binding signal [8],binding signal [9],binding signal [10],binding signal [11],binding signal [12],binding signal [13],binding signal [14],binding signal [15],binding signal [16],binding signal [17]
TGCCTG,"1.16 fold enrichment (6-mer frequency, TF over GST control)","1.37 fold enrichment (6-mer frequency, TF over GST control)","1.05 fold enrichment (6-mer frequency, TF over GST control)","1.32 fold enrichment (6-mer frequency, TF over GST control)","1.22 fold enrichment (6-mer frequency, TF over GST control)","1.25 fold enrichment (6-mer frequency, TF over GST control)","1.2 fold enrichment (6-mer frequency, TF over GST control)","1.05 fold enrichment (6-mer frequency, TF over GST control)","1.49 fold enrichment (6-mer frequency, TF over GST control)","1.46 fold enrichment (6-mer frequency, TF over GST control)","1.28 fold enrichment (6-mer frequency, TF over GST control)","1.28 fold enrichment (6-mer frequency, TF over GST control)","1.36 fold enrichment (6-mer frequency, TF over GST control)","1.17 fold enrichment (6-mer frequency, TF over GST control)","1.27 fold enrichment (6-mer frequency, TF over GST control)","1.31 fold enrichment (6-mer frequency, TF over GST control)","1.18 fold enrichment (6-mer frequency, TF over GST control)"
AACTTG,"1.17 fold enrichment (6-mer frequency, TF over GST control)","1.14 fold enrichment (6-mer frequency, TF over GST control)","1.09 fold enrichment (6-mer frequency, TF over GST control)","1.27 fold enrichment (6-mer frequency, TF over GST control)","1.28 fold enrichment (6-mer frequency, TF over GST control)","1.11 fold enrichment (6-mer frequency, TF over GST control)","1.12 fold enrichment (6-mer frequency, TF over GST control)","1.19 fold enrichment (6-mer frequency, TF over GST control)","1.05 fold enrichment (6-mer frequency, TF over GST control)","1.18 fold enrichment (6-mer frequency, TF over GST control)","1.17 fold enrichment (6-mer frequency, TF over GST control)","1.18 fold enrichment (6-mer frequency, TF over GST control)","1.14 fold enrichment (6-mer frequency, TF over GST control)","1.08 fold enrichment (6-mer frequency, TF over GST control)","1.06 fold enrichment (6-mer frequency, TF over GST control)","1.28 fold enrichment (6-mer frequency, TF over GST control)","1.09 fold enrichment (6-mer frequency, TF over GST control)"
